Test results as given in the supplement of paper PMC10105736.
Unmarked numbers belong to inactive results.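 How the source made its calls: active = MAPPIT score above the 99th percentile of random reference set scores in the same batch; inactive = at or below it.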

What was measured:
Assay in all cases: MAPPIT interaction score (arbitrary units); higher = stronger binary interaction signal, active = hit call of the paper
CG12470 = conditions: MAPPIT configuration: N-N; pair source set: Curagen_low_conf
Eb1 = conditions: MAPPIT configuration: N-N; pair source set: screen_1
SmydA-3 = conditions: MAPPIT configuration: N-N; pair source set: screen_2
Sply = conditions: MAPPIT configuration: N-N; pair source set: Finley_Y2H
ben = conditions: MAPPIT configuration: N-N; pair source set: screen_2
hb = conditions: MAPPIT configuration: N-N; pair source set: screen_1
promL = conditions: MAPPIT configuration: N-N; pair source set: screen_2
pzg = conditions: MAPPIT configuration: N-N; pair source set: Curagen_high_conf
spin = conditions: MAPPIT configuration: N-N; pair source set: screen_1
CG12576 = conditions: MAPPIT configuration: N-C; pair source set: screen_4
CG13887 = conditions: MAPPIT configuration: N-C; pair source set: screen_3
CG6845 = conditions: MAPPIT configuration: N-C; pair source set: screen_4
Tim17b2 = conditions: MAPPIT configuration: N-C; pair source set: screen_4
CG1246 = conditions: MAPPIT configuration: N-N; pair source set: DPIM
CG12567 = conditions: pair source set: RRS
CG14664 = conditions: pair source set: RRS
DIP1 = conditions: MAPPIT configuration: N-N; pair source set: screen_2
GstZ2 = conditions: pair source set: RRS
CG30355 = conditions: MAPPIT configuration: N-C; pair source set: screen_4
Vha16-2 = conditions: MAPPIT configuration: N-C; pair source set: screen_3
CG12343 = conditions: MAPPIT configuration: N-N; pair source set: DPIM
CG12768 = conditions: MAPPIT configuration: N-N; pair source set: Curagen_low_conf
CG8281 = conditions: MAPPIT configuration: N-N; pair source set: screen_1
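Further: HEK293T cells with Epo stimulation, STAT-responsive firefly luciferase reporter, fold induction versus unstimulated cells divided by the larger fold induction of two negative controls lacking either bait or prey.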

B1: sinah (protein)
chain: MSVRNSRPQLSWPERVSPQRTIDTPTASGEMLTRRQSAPALVVPPEETTHVVVVKRQSPDAAAAGELVPSRRKDSVAVQSGIVATGPLDTTRSGARDDFLMALLECPVCFGYIMPPIMQCPRGHLICSTCRSKLTICPVCRVFMTNIRSLAMEKVASKLIFPCKHSHFGCRARLSYAEKTKHEEDCECRPYFCPYPDDKCSWQGPLRDVYQHLMSSHENVITMEGNDIIFLATNVNLEGALDWTMVQSCHGRHFLLSLEKINLGEDCQQYFTACRMIGSMKDAAEFVYNISLEAYNRTLRWQSKPRSIRENFSSFTNADFLVLNKHTVELFSEDGNLALNVVIRKVEERTN
MAPPIT interaction score (CG12470): 2.95 (active) | MAPPIT interaction score (Eb1): -0.0985 | MAPPIT interaction score (SmydA-3): 0.15 | MAPPIT interaction score (Sply): 1.41 | MAPPIT interaction score (ben): 1.2 | MAPPIT interaction score (hb): -0.281 | MAPPIT interaction score (promL): 0.506 | MAPPIT interaction score (pzg): -1 | MAPPIT interaction score (spin): 0.564

B2: Tsf2 (protein)
chain: MASSLVFVALVGALCFTLANAQHHYDEHKTTRMVWCTKSQAEQYKCQNLTVAIERDRALFDEVFLNLTCFMAYSADECIHHIDREKAHITTLDAGDVFTAGRYNSLIPIMQEKLEGGFADYQSVAVIKKGSLPDLNNLRDMRNKRVCFPWVGSLAGWIVPIHTLQREGGMEVVDCNNQVKTAASYFNNSCAVYSLSDKHNPIGDNSDKLCTLCTGKIPGGRCSSADPYFGYEGAFKCLLEKGDVAFLRHSTVNEMLQTTEFKNIAPDTFELLCRDGRRASINDYRQCNWGQVPADAIVTSSARSFSDRKQYQQFLKRIAELYSDGTRDDQSRQGGQSFNSRNNINDQNAYGQFDNNDPYRTQNQYDQYRSERLDSSFAEERNQQDGTNTSILYEKFRIFESKRYGKPNLLFQDSSRALTVIPEDDQSFTKYLGPAINFIYGIRECPVPAMTLCVTSENELDKCIKMRTALKAHLLKPELICKKMHSHINCMQFIEAGKADISVFDAGDVYTGGLNYDLVPFMSEVYNLGEPEYYVVAVAKEDDPDTELTYLKGKNTCHTGINTAAGWTYPMALFISNGWIRPYGCDSVRAAAEYFTKSCVPGAISNEYNTGVPYDSMCDLCHGTSYRYCRRDASEEYYGHTGAFRCLVEGGGHVAFMKHTTVMESTGGKRKEWWARNALNDDFELLCTDGTRAEIQDYKRCNLGKVKANAVVTRGGVNYNETQMNAYINLLTYAQQLYGRKEVDAFSFSMFSSPIGHYDLIFQDATRQLQVIPPNKRRYDAYLGSDFMRARRITDCYAGASQLALSVGLLLVGSLVAML
MAPPIT interaction score (CG12576): 0.0626 | MAPPIT interaction score (CG13887): -0.181 | MAPPIT interaction score (CG6845): 0.127 | MAPPIT interaction score (Tim17b2): 0.851

B3: Vha68-2 (protein)
chain: MSNLKRFDDEERESKYGRVFAVSGPVVTAEAMSGSAMYELVRVGYYELVGEIIRLEGDMATIQVYEETSGVTVGDPVLRTGKPLSVELGPGIMGSIFDGIQRPLKDINELTESIYIPKGVNVPSLSRVASWEFNPLNVKVGSHITGGDLYGLVHENTLVKHKMIVNPRAKGTVRYIAPSGNYKVDDVVLETEFDGEITKHTMLQVWPVRQPRPVTEKLPANHPLLTGQRVLDSLFPCVQGGTTAIPGAFGCGKTVISQALSKYSNSDVIIYVGCGERGNEMSEVLRDFPELSVEIDGVTESIMKRTALVANTSNMPVAAREASIYTGITLSEYFRDMGYNVSMMADSTSRWAEALREISGRLAEMPADSGYPAYLGARLASFYERAGRVKCLGNPEREGSVSIVGAVSPPGGDFSDPVTSATLGIVQVFWGLDKKLAQRKHFPSINWLISYSKYMRALDDFYDKNFPEFVPLRTKVKEILQEEEDLSEIVQLVGKASLAETDKITLEVAKLLKDDFLQQNSYSSYDRFCPFYKTVGMLRNIIDFYDMARHSVESTAQSENKITWNVIREAMGNIMYQLSSMKFKDPVKDGEAKIKADFEQLHEDLQQAFRNLED
MAPPIT interaction score (CG1246): -0.102

B4: Adar (protein)
chain: MKFDSRVMLNSANNNSPQHPVSAPSDINMNGYNRKLPQKRGYEMPKYSDPKKKMCKERIPQPKNTVAMLNELRHGLIYKLESQTGPVHAPLFTISVEVDGQKYLGQGRSKKVARIEAAATALRSFIQFKDGAVLSPLKPAGNLDFTSDEHLENGIENLSSSKMFEIIQTMLTEKLSNPTSLEQPTFCMSQNVSKSAITVDGQKKVPDKGPVMLLYELFNDVNFECINIDGAQNNCRFKMTVTINEKKFDGTGPSKKTAKNAAAKAALASLCNISYSPMVVPQKNVPLPIDDKSSSMELPQIHADTIGRLVLEKFMEVIKGQEAYSRRKVLAGIVMTENMNFCEAKVISVSTGTKCVSGEHMSVNGAVLNDSHAEIVSRRCLLKYLYAQLDLQCNQATAYQSIFVRNTDGQYPYKLKSGVHFHLYINTAPCGDARIFSPHENDTGVDKHPNRKARGQLRTKIESGEGTIPVKSSDGIQTWDGVLQGQRLLTMSCSDKIARWNIVGIQGSLLSSIIEPVYLHSIVLGSLLHPEHMYRAVCGRIEKSIQGLPPPYHLNKPRLALVTSAEPRNQAKAPNFGINWTIGDTELEVVNSLTGRTIGGQVSRITKQAFFVKYGFLMANLPGILVRKVTTDYGQTKANVKDYQIAKLELFSAFKREDLGSWLKKPIEQDEFGLAE
MAPPIT interaction score (CG12567; MAPPIT configuration: N-C): 0.742 | MAPPIT interaction score (CG12567; MAPPIT configuration: N-N): 1.87 | MAPPIT interaction score (CG14664; MAPPIT configuration: N-C): -0.248 | MAPPIT interaction score (CG14664; MAPPIT configuration: N-N): 0.297 | MAPPIT interaction score (DIP1): -0.0973 | MAPPIT interaction score (GstZ2; MAPPIT configuration: N-C): 0.124 | MAPPIT interaction score (GstZ2; MAPPIT configuration: N-N): -0.194

B5: Cys (protein)
chain: MNVVKSLCILGLVLVSLIATQAADEQVVGGVSQLEGNSRKEALELLDATLAQLATGDGPSYKAINVTSVTGQVVAGSLNTYEVELDNGSDKKQCTVKIWTQPWLKENGTNIKIKCSGDDGELDRTW
MAPPIT interaction score (CG12576): -0.0839 | MAPPIT interaction score (CG30355): 2.13 | MAPPIT interaction score (Vha16-2): 0.0929

B6: CG8745 (protein)
chain: MPFAHEQLNLVASEQLSKTETIKLRNQHIGQACQLFYRSDPLKIVRGQGQYMFDEEGTRYLDCINNVAHVGHCHPEVVRAGALQMATISTNNRFLHDELVQCARTLTSKMPEPLSVCFFVNSGSEANDLALRLARNFTKRQDVITLDHAYHGHLQSVMEVSPYKFNQPGGEAKPDYVHVAPCPDVYGGKFTDKMYPDADMGALYAQPIEEICQKQLAKGQGVAAFIAESLQSCGGQILPPAGYFQAVYDAVRSAGGVCIADEVQVGFGRVGSHYWAFETQNVIPDIVCVAKPMGNGHPVGAVVTTPEIAQAFHATGVAYFNTYGGNPVSCAIANAVMRVIEEEGLQQKALVLGDYLLEECNRLKQEFECIGDVRGAGLFVGIELVQDRKERIPDKKAAHWVVNRMKQLHRVLVSSDGPNDNVIKLKPPMCFNRENADEFLLGFRECLTAVMQERLASATSAAMAATSGVIATATETLANKTKLFERQDRLIKSV
MAPPIT interaction score (CG12343): 0.219

B7: dod (protein)
chain: MPDAEQLPDGWEKRTSRSTGMSYYLNMYTKESQWDQPTEPAKKAGGGSAGGGDAPDEVHCLHLLVKHKGSRRPSSWREANITRTKEEAQLLLEVYRNKIVQQEATFDELARSYSDCSSAKRGGDLGKFGRGQMQAAFEDAAFKLNVNQLSGIVDSDSGLHIILRKA
MAPPIT interaction score (CG12768): 0.142 | MAPPIT interaction score (CG8281): -0.114
